Reference: ChEMBL document CHEMBL3988442, “University of Dundee, Small-Polar-MMV Screening Library” (2021)
In all, about 38,000 compounds went through this assay and about 1,200 (3.2%) showed an effect of 50% or more. The median lay at about -58%. Many of the other results were omitted from the sample, so strong results are more common in it than they were.

Test system: Plasmodium falciparum
Assay: Calibr Malaria Delayed Death Assay SOP
Type: functional, organism-based
Design: scale not given: in the data most compounds retested in dose-response had high values
Conditions: concentration 4.99e-06 (unit not given; other assays of the set use mol/L)

Compound | Percent Effect [%]
O=C(O)C(F)(F)F.O=C(O)C(F)(F)F.O=C(O)C(F)(F)F.c1cnc(N2CCC3(CCN(Cc4cccnc4)CC3)CC2)nc1 | -79.89
Cc1n[nH]c(SCCNC2CCN(c3nc4ccccc4s3)CC2)n1 | -208.3
Cn1cc(CN2CCCC(CCc3c(F)cccc3F)C2)cn1 (stereo not drawn) | 78.37
Cc1cccc(-c2nc(N)nc3c2CN(C(=O)c2ccncn2)C3C)c1 (stereo not drawn) | -72.66
Cc1cc(N2CCCN(Cc3ccc(C)o3)CC2)ccn1 | 32.48
COCC(=O)N1CCC2(CCCN(Cc3cc(OC)ccc3F)C2)C1 (stereo not drawn) | -77.74
CN(C)Cc1nnc2n1CCN(Cc1ccccn1)CC2 | -1.592
CC[C@H](C)[C@H](N)C(=O)Nc1nc(-c2cnc(N3CCOCC3)nc2)cs1 | -43.38
Cc1cccc(NC(=O)c2sc(C)nc2C)n1 | -70.67
CCSc1nc2ccccc2c(=O)n1OCC(=O)OC | -35.88
Cc1cc(CNC(=O)N2CCN(c3ccc(Cl)cn3)CC2)c(C)o1 | -63.56
CN1CCN(C[C@@H]2OC[C@H]3CN(Cc4cccc(F)c4)CC[C@H]32)CC1.O=C(O)C(F)(F)F.O=C(O)C(F)(F)F.O=C(O)C(F)(F)F | 17.46
CCc1ccc(CN(C/C=C/c2ccccc2)CCOC)nc1 | 52.86
Cc1ccsc1CN(CCN(C)C)C(=O)c1cc2ccccc2[nH]1 | -0.6518
CN(C)S(=O)(=O)N1CC[C@]2(O)CCN(Cc3cccc(C#N)c3)C[C@@H]2C1 | -65.92
CS(=O)(=O)N1C[C@H]2CCC[C@@]2(COc2ccccn2)C1.O=C(O)C(F)(F)F | 2.668
O=C1CCNc2ccccc2CN1Cc1ccco1 | -58.24
Cn1cc(CNC2CCCOc3c2ccc2ccccc32)cn1 (stereo not drawn) | 61.58
Cc1ccoc1C(=O)N1CCO[C@H]2[C@H](OCc3ccncc3)CC[C@@H]21 | -118.2

Compound | Percent Effect [%]
Cc1nn(CCNS(=O)(=O)NCc2ccccc2)c(C)c1Cl | -125.5
CC(C)c1nc(C2CCCN2Cc2ccon2)no1 (stereo not drawn) | -96.31
COc1cc(C)ccc1OCCC(=O)N1CCC(N2CC=CC2)C1 (stereo not drawn) | -87.08
COc1cc(N2C[C@H](C(=O)N3CCCC3)[C@@H]3CCO[C@@H]3C2)ncn1 | -18.3
Cc1ccnc(NC(=O)c2[nH]nc(C(C)C)c2Br)c1 | 72.66
Cc1n[nH]cc1CNCc1cccc(OCC(F)(F)F)c1.Cl | 56.25
CCN1CCC(CNC(=O)c2cc(Cl)c[nH]2)CC1 | -105.8
N#Cc1ccccc1CN1CCCC(c2nccn2CC2CC2)C1 (stereo not drawn) | 10.64
COc1c(CNC2CCN(C(=O)C(C)C)CC2)c(C(C)C)nn1C | -79.75
Cn1cc(CN2C[C@H]3CCC[C@@H](CNc4ncccn4)[C@H]3C2)cn1.O=C(O)C(F)(F)F | -87.54
COCCC(=O)N1CCC2(CC1)CC(c1ccccc1)CN(C)C2 (stereo not drawn) | -5.324
Cc1ccc(N2CCCC(NCc3cnc(C)s3)C2)nn1 (stereo not drawn) | -130.3
COc1ccc(NC(=O)Nc2cnc(N3CCN(C)CC3)nc2)cc1Cl | 87.5
CC(=O)N1CCN(C[C@H]2CC[C@@H](Cc3ccc4ncccc4c3)O2)CC1 | -19.65
NC(=O)CNC1(c2ccc(Cl)cc2)CCCC1 | -116.4
CN1CC(=O)N(c2ccccc2)CC12CCN(C(=O)CC1CC1)C2.O=C(O)C(F)(F)F (stereo not drawn) | -38.66
Cc1cc(-n2cccn2)ccc1CN1C[C@@H](CN(C)C)[C@@H](CO)C1 | 52.18
CC(O)(CCc1ccccc1)CNC(=O)c1cccs1 (stereo not drawn) | -19.61
Cc1ccc(CNC2CCN(CCc3ccncc3)CC2)s1 | -5.622
